FEN1 inhibitor: human FEN1 inhibition. Recombinant FEN1 flap cleavage, fluorescence, 15 min. P39748. AID 588795. hit rate 0.35% among 390,000. Potency, µM (top dose mostly 114 µM), usual class: inhibitors; further: nearly all actives have a fitted effect of over 65% in size
Target sequence (P39748 whole entry, looked up): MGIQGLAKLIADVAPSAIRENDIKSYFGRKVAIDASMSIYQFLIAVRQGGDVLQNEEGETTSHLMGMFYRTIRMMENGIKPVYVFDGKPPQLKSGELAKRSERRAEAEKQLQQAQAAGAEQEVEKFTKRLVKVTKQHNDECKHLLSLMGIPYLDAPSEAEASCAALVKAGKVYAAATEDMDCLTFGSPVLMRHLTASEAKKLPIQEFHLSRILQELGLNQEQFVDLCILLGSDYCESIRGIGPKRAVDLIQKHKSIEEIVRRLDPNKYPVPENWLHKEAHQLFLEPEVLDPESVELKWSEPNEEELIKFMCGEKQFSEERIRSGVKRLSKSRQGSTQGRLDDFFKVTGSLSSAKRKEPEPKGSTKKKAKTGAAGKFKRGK
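Quantitative HTS format: each compound was titrated, incubated with 10 nM nuclease for 15 min at room temperature, then challenged with flap substrate at 50 nM final. Signal change over 15 min gave concentration–effect curves.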
Pol beta inh: DNA polymerase beta (human) inhibition | Pol beta primer extension/strand displacement, fluorescence kinetic | Potency, µM (series often up to 114 µM), usual class: inhibitors | hit rate 1.3% among 340,000 | AID 485314
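Kinetic readout of DNA synthesis with strand displacement by Pol beta. Compound and 10 nM enzyme sit 15 min at room temperature; 50 nM substrate starts the reaction, read immediately and at 10 min.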
TDP1 block: blocks human tyrosyl-DNA phosphodiesterase 1; recombinant TDP1, AlphaScreen DNA substrate cleavage; Potency, µM (top dose mostly 130 µM), usual class: inhibitors; hit rate 0.28% among 350,000; AID 485290; further: nearly all actives have a fitted effect of over 40% in size
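Here, a 5' biotin and 3' phosphotyrosine-FITC DNA oligonucleotide reports Tdp1 activity: intact substrate bridges AlphaScreen beads, while cleavage leaves a 3' phosphate and drops signal. All incubations at room temperature.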
POLI inh: inhibitors of human DNA polymerase iota. Q9UNA4. Pol iota fluorescent replication assay, 10 min. Potency, µM (highest dose often 115 µM), usual class: inhibitors. hit rate 1% among 390,000
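Pol iota at 10 nM preincubated 15 min with compounds at room temperature; reaction started with fluorescent substrate, 50 nM final. Fluorescence read kinetically at 0 and 10 min; buffer-only wells as negative control.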
Pol kappa inh-1: inhibitors of human DNA polymerase kappa; Q9UBT6; AID 588579; Potency, µM (series often up to 107 µM), usual class: inhibitors; hit rate 0.53% among 400,000; purified Pol kappa, fluorescent DNA synthesis assay, 10 min
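Readout: fluorescence, taken kinetically at 0 and 10 min. Conditions: 10 nM Pol kappa, 15 min RT compound preincubation, 50 nM substrate final. Controls: enzyme-free buffer wells.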
Pol eta inh-1: inhibitors of human DNA polymerase eta. hit rate 1.2% among 390,000. recombinant Pol eta, fluorescent DNA replication assay. AID 588591. Potency, µM (highest dose often 114 µM), hits mostly inhibitors. Q9Y253
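Fluorescent replication assay: 50 nM final substrate added after a 15 min room-temperature compound preincubation with 10 nM enzyme. Signal taken at 0 min and again at 10 min.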
Pol kappa inh-2: confirmation of human DNA polymerase kappa inhibitors. shares compounds with Pol eta inh-1. purified Pol-kappa, fluorescent strand-displacement substrate. Potency, µM, actives largely listed as inhibitors. hit rate 76% among 920
Pol eta inh-2: confirmation of human DNA polymerase eta inhibitors. shares compounds with Pol eta inh-1. Pol eta primer extension, TAMRA/BHQ fluorescence, 10 min. Potency, µM, most hits filed as inhibitors. hit rate 64% among 2,600. AID 720502
Each line names hits and unclear results; the compound was inactive in the other large screens (follow-up assays come after a bar, where shown). A selection: hits, their analogues and other compounds. The true share with any hit is near 2.4%. The call rests on the fitted dose curve; in most records, active means well fitted curve in the direction sought with a large enough effect; inconclusive means small, poorly fitted or top-dose-only effect, or another doubt; inactive means no such curve, though single readings can be large; an effect the other way counts as inactive or inconclusive.

O=C1C=C(c2ccc(C(=O)O)cc2)C[C@@H](c2ccc3c(c2)OCO3)C1	POLI inh inconclusive, Pol eta inh-1 inconclusive (no result: Pol beta inh) | Pol eta inh-2 inconclusive
Cc1ccc(S(=O)c2ccc([N+](=O)[O-])c3nonc23)cc1 (stereo not given)	Pol eta inh-1 14µM (no result: FEN1 inhibitor, Pol beta inh, TDP1 block, POLI inh, Pol kappa inh-1) | Pol kappa inh-2 inconclusive | Pol eta inh-2 34
Cc1cc[n+](CC(=O)c2ccc(F)cc2)cc1	POLI inh inconclusive (no result: Pol beta inh, TDP1 block, Pol eta inh-1)
O=c1c2ccccc2nc2sc(Nc3ccc4c(c3)CCC4)nn12	none (no result: FEN1 inhibitor, Pol beta inh, TDP1 block, POLI inh, Pol kappa inh-1, Pol eta inh-1) | Pol kappa inh-2 38
CCOc1ccc(OCc2ccc(C(=O)O)o2)cc1	Pol beta inh 14.1µM, Pol eta inh-1 12.6µM (no result: TDP1 block) | Pol eta inh-2 60.1
CCCCNC(=O)Cn1c(SCc2cccc(C)c2)nc2ccncc21	none (no result: Pol beta inh, Pol eta inh-1)
CC(C)C1Nc2ccc(C(=O)O)cc2C2C=CCC21 (stereo not given)	FEN1 inhibitor inconclusive, Pol beta inh 13µM, POLI inh inconclusive, Pol kappa inh-1 inconclusive, Pol eta inh-1 20µM | Pol eta inh-2 27
CCOC(=O)c1[nH]c2c(c1Cc1ccccc1)C(=O)CC(c1ccc(Cl)cc1)C2 (stereo not given)	POLI inh inconclusive
Cn1c2ccccc2c(=O)c2cc(C#Cc3cccc(N)c3)ccc21	none (no result: Pol beta inh)
N#CCCn1c(=O)c(-c2ccccc2)nc2cnc(Oc3cccc(Cl)c3)nc21	none (no result: FEN1 inhibitor, Pol beta inh, TDP1 block, POLI inh, Pol eta inh-1)
O=C(Cc1ccc(S(=O)(=O)N2CCOCC2)s1)NC1CCCCC1	POLI inh 44.7µM, Pol kappa inh-1 inconclusive, Pol eta inh-1 20µM (no result: Pol beta inh, TDP1 block) | Pol eta inh-2 inconclusive
CC(=O)c1ccc(NC(=O)c2noc3c2CCC3)cc1	Pol beta inh 16µM, TDP1 block 25µM, POLI inh 25µM, Pol kappa inh-1 inconclusive, Pol eta inh-1 45µM | Pol eta inh-2 inconclusive
Cc1nn(C(=O)c2ccccc2)c(C)c1S(=O)(=O)N1CCOCC1	none
COc1ccc(C(=O)CSc2cc(C)[nH]c(=O)n2)cc1	Pol beta inh 5.62µM, POLI inh inconclusive, Pol kappa inh-1 79.4µM, Pol eta inh-1 20µM | Pol eta inh-2 inconclusive
CCN(CC)c1ccc(/C=C2/C(=O)c3ccc(C(=O)O)cc3C2=O)cc1	FEN1 inhibitor inconclusive, Pol beta inh inconclusive, POLI inh 18µM, Pol kappa inh-1 79µM, Pol eta inh-1 3.5µM | Pol kappa inh-2 7.5 | Pol eta inh-2 38
COc1ccc(OC)c(/C=N/Nc2nncn2/N=C/c2cc(OC)ccc2OC)c1	FEN1 inhibitor inconclusive, Pol beta inh inconclusive, POLI inh inconclusive, Pol eta inh-1 inconclusive | Pol eta inh-2 30
O=C(CSc1nc2ccccc2[nH]1)NC1CCCC1	Pol beta inh 14µM, TDP1 block 45µM, POLI inh inconclusive, Pol kappa inh-1 inconclusive, Pol eta inh-1 40µM | Pol eta inh-2 inconclusive
O=C(Nc1cccc(C(F)(F)F)c1)Nc1cc(Cl)ccc1C(=O)O	none (no result: FEN1 inhibitor, Pol beta inh, POLI inh, Pol eta inh-1)
O=c1c2sc3ccccc3c2n(Cc2ccc(Cl)cc2)c(=O)n1Cc1ccco1	none
O=c1oc2cc(O)ccc2c2ccccc12	Pol eta inh-1 inconclusive
COc1cc(/C=C2/C(=N)N3OC(C)=CC3=NC2=O)ccc1OC(=O)c1ccco1	none
C/C(=N/NC(=O)CSc1nc2ccccc2s1)c1ccncc1	none
O=C(NCCN1CCCC1)c1ccc(Cn2c(=S)[nH]c3cc4c(cc3c2=O)OCO4)cc1	POLI inh inconclusive, Pol eta inh-1 inconclusive
O=C(O)c1ccccc1C(=O)c1ccc2oc(=O)[nH]c2c1	POLI inh inconclusive, Pol kappa inh-1 inconclusive, Pol eta inh-1 22µM (no result: Pol beta inh, TDP1 block) | Pol kappa inh-2 inconclusive | Pol eta inh-2 38
COc1ccc(C2=Nn3c(nnc3-c3ccccc3Cl)SC2)cc1OC1CCOC1 (stereo not given)	none (no result: Pol beta inh) | Pol kappa inh-2 8.4
